Rows were chosen to be rich in hits. Some 7.5% of all compounds tested hit in one or more screens of this group.
NPC1 prom act – qHTS Assay for NPC1 Promoter Activators | 2.4% of 320,000 active | AID 485313, 2010 | Huh7 NPC1 promoter luciferase reporter, 24 h | Potency, µM (top dose mostly 9.22 µM), for the others: at the highest dose activation, hits mostly activators; further: % of control where 0% means no effect; nearly all actives have a fitted effect of over 60% in size
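Luminescence read-out of NPC1 promoter-driven luciferase in stably transfected Huh7 cells; compounds delivered in DMSO and left 24 h at 37C, 5% CO2, qHTS titration format.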
FLuc modulator – qHTS profiling assay for firefly luciferase inhibitor/activator using purifed enzyme and Km concentrations of substrates (counterscreen for miR-21 project) | Luciferin 4-monooxygenase (Photinus pyralis), P08659 | purified FLuc, Km substrates, luminescence inhibition | Potency, µM (top dose mostly 57.5 µM), for inactives: top-dose activity change, negative = inhibition, usual class: inhibitors | 6.9% of 360,000 active | AID 588342, 2011;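 further: plate controls were vehicle for no effect and reference inhibitor for full effect; nearly all actives have a fitted effect of over 55% in size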
Target sequence (P08659 whole entry, looked up): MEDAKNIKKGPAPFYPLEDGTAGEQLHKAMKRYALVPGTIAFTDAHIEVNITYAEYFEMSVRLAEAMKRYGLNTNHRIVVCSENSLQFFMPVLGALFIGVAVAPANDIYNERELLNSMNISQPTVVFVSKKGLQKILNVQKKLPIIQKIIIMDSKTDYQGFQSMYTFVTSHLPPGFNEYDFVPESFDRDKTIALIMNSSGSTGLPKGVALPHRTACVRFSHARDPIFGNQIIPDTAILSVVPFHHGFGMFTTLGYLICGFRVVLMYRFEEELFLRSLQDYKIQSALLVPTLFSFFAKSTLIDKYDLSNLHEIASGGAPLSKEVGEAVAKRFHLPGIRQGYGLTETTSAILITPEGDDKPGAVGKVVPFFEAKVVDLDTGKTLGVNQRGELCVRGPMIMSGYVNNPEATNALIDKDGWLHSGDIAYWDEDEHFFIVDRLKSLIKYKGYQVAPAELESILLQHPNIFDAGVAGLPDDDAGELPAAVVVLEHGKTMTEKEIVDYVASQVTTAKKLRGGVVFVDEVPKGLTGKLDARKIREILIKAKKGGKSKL
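Purified P. pyralis luciferase, 10 nM final, with Km-level 10 uM D-luciferin and 10 uM ATP in 50 mM Tris acetate pH 7.5, 10 mM Mg acetate, 0.01% Tween-20, 0.05% BSA; 6-point qHTS titration about 60 µM downward; luminescence read.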
SMN2 splice enh – qHTS Assay for Enhancers of SMN2 Splice Variant Expression. 2.8% of 210,000 active. HEK293 SMN2-luciferase splicing reporter, luminescence, 30-36 h. AID 1458, 2008. Potency, µM (doses to about 46.1 µM), inactives show at the highest dose activity change, positive = activation, actives largely listed as activators; further: % of control where 0% means no effect; nearly all actives have a fitted effect of over 55% in size
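HEK293 cells carry an SMN2 […]–luciferase reporter in which exon 7 inclusion puts luciferase in frame. Cells were plated 10-12 h before compound addition, then incubated 30-36 h at 37C. ONE-Glo luminescence was read; sodium butyrate at 4.5 mM final served as control.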
ELG1 genotoxic – qHTS screen for small molecules that induce genotoxicity in human embryonic kidney (HEK293T) cells expressing luciferase-tagged ELG1 | HEK293T ELG1-luciferase reporter, luminescence, 16 h | Potency, µM (series often up to 46 µM), for inactives: top-dose activity change, positive = activation, actives largely listed as activators | 1.3% of 330,000 active | AID 504466, 2011; further: % of control where 0% means no effect; nearly all actives have a fitted effect of over 60% in size
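Luminescence read-out: rising ELG1-luciferase signal, reflecting elevated ELG1 protein under genetic stress, flags genotoxic compounds. Cells were treated for 16 hr at 37 °C before ONE-Glo detection.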
Rab9 promoter act – qHTS Assay for Rab9 Promoter Activators; Huh7 Rab9 promoter-luciferase reporter, luminescence, 24 h; Potency, µM (doses to about 9.22 µM), for inactives: at the highest dose activation, negative = inhibition, usual class: activators; 2.8% of 320,000 active; AID 485297, 2010; further: % of control where 0% means no effect; nearly all actives have a fitted effect of over 60% in size
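Steps: seed 1500 Huh7 Rab9-luc cells per well, rest 2 h at 37 °C; add compound in DMSO; incubate 24 h; add luciferase reagent, 10 min ambient; read luminescence.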
* marks the source's active call; other numbers are inactive results; ? = inconclusive; nt = no result shown; [ ] = dose if it differs, or a comment. The call rests on the fitted dose curve; in most records, active means well fitted curve in the direction sought with a large enough effect; inconclusive means small, poorly fitted or top-dose-only effect, or another doubt; inactive means no such curve, though single readings can be large; an effect the other way counts as inactive or inconclusive. Potency means the concentration at half of the fitted maximal effect.

SMILES | NPC1 prom act | FLuc modulator | SMN2 splice enh | ELG1 genotoxic | Rab9 promoter act
COc1ccc(C(=O)N/N=C/c2c(CO)cnc(C)c2O)cc1 | 1.3% | 21.3µM* | -72.7% | -10.2% | 0.1%
COc1cc(OC)c(NC(=O)COc2ccccc2-c2nnc(-c3ccccc3)o2)cc1Cl | nt | 0.4% | nt | nt | nt
O=C(CCc1nc2ccccc2[nH]c1=O)N/N=C/c1ccccc1 | -6.4% | -0.2% | 11.3% | 3.7% | 2.8%
COc1cc(NC(=O)C(C)C)ccc1NC(=O)c1cc2ccccc2o1 | 2.24µM* | 7.57µM* | nt | ? | 3.16µM*
COc1ccc(/C=C/C(=O)Nc2ccccc2C(=O)N2CCCC2)cc1 | ? | 9.53µM* | 7.5% | 15.4% | ?
CC1CCCC(NC(=O)c2ccc3c(c2)OCCO3)C1C (configuration not stated) | 3.98µM* | 13.5µM* | nt | ? | 1.58µM*
Cc1nc(SCC(=O)c2cccs2)c2oc3ccccc3c2n1 | ? | 9.53µM* | 10µM* | ? | 3.98µM*
Cc1ccc(C(=O)N/C(=C\c2ccco2)C(=O)NCCc2c[nH]c3ccccc23)cc1 | 0.6% | 15.1µM* | 17.4% | 3.4% | 0.0%
COC(=O)c1ccc(-c2sc3nc(N4CCOCC4)c4c(c3c2N)CC(C)(C)OC4)o1 | 1.2% | -2.2% | 31.6µM* | 0.7% | -0.4%
Brc1ccc(-c2noc(COc3ccc4ccccc4c3)n2)o1 | 0.8% | -19.4% | 1.4% | 3.6% | -1.6%
CCN(Cc1nc2ccccc2c(=O)[nH]1)C(=O)c1cc2c(s1)CCCCC2 | -1.9% | ? | nt | 8.7% | -0.9%
C/C=C/C(=O)OCC(=O)Nc1nc2ccc(C)cc2s1 | 24.1% | 21.3µM* | 17.3% | ? | ?
COc1cc(/C=C(\CC(=O)O)c2nc3ccccc3s2)cc(OC)c1O | 1.3% | ? | 6.1% | 4.7% | 1.4%
COC(=O)N[C@@H](CCc1ccccc1)[C@]1(C(=O)OC)CCCC1=O | nt | nt | 9.7% | nt | nt
Cc1ccc(/C=C/C(=O)Nc2ccc(S(N)(=O)=O)cc2)o1 | -0.9% | ? | -5.1% | -0.8% | -2.4%
CC(C)S(=O)(=O)C/C(N)=N/OC(=O)c1cc(Cl)cc(Cl)c1 | -4.5% | 3.4% | nt | 0.6% | -3.2%
Cc1ccc(/C=C2\C(=O)ON=C2c2ccccc2)o1 | 1.1% | 1.07µM* | nt | 0.7% | -11.6%
O=C(O)CSc1nnc(-c2ccc(O)cc2)o1 | nt | ? | 3.0% | nt | nt
O=c1c2cn[nH]c2[nH]c(=S)n1-c1ccccc1F | 2.82µM* | 1.2µM* | 14.1µM* | 6.51µM* | ?
COC(=O)[C@@H]1CCCN1C(=O)CCc1nnc(CCc2c[nH]c3ccccc23)o1 | 12.0% | 16.9µM* | nt | 7.7% | 13.0%
Cc1cc2sc3ccccc3c(=O)c2c(C)c1O | 15.7% | 8.49µM* | nt | 15.5% | 21.1%
COc1ccccc1NC(=O)c1cccs1 | 14.3% | -2.6% | -8.3% | 4.0% | 17.6%
CCCC(=O)N1CCCC(c2nc(-c3cccc(OC)c3)no2)C1 (configuration not stated) | 3.55µM* | 9.53µM* | 11.2µM* | ? | 1.41µM*
O=C(NCCCN1CCOCC1)c1cc(-c2ccccc2)nc2ccccc12 | -1.5% | -3.4% | nt | 7.9% | -0.7%
O=C(Nc1nc2ccc(SC(F)F)cc2s1)c1ccc(NS(=O)(=O)c2ccc(F)c(F)c2)cc1 | 13.4% | 15.1µM* | -4.0% | -2.8% | 24.7%
SMILES | NPC1 prom act | FLuc modulator | SMN2 splice enh | ELG1 genotoxic | Rab9 promoter act
O=C(Nc1ccc(N2CCCCC2)cc1)c1ccc([N+](=O)[O-])o1 | 0.501µM* | 1.51µM* | nt | 6.51µM* | 2.51µM*
Cc1ccc(O)c(C(=O)c2coc(=N)c(C(=O)NC(C)C)c2)c1 | 4.2% | -1.4% | 8.6% | -12.3% | -2.4%
COc1ccccc1C(=O)N/C(=C\c1cn(S(=O)(=O)N(C)C)c2ccccc12)C(=O)N1CCOCC1 | -4.1% | -1.4% | nt | -2.6% | -2.1%
Nc1nnc(CC(=O)N/N=C/c2cccc(OCCOc3ccccc3)c2)s1 | ? | 3.8% | 10µM* | -0.3% | 3.16µM*
COc1ccc(-c2cc3ncc(C(C)=O)c(C)n3n2)cc1 | 2.24µM* | ? | 11.2µM* | ? | 1.26µM*
O=C1NC(=S)S/C1=C\c1coc2ccccc2c1=O | 4.9% | 19µM* | 2.0% | 7.8% | ?
COc1cccc(OCc2nc(-c3ccc(Br)o3)no2)c1 | 0.6% | ? | -3.3% | 10.2% | 15.4%
COc1ccc(NC(C#N)c2ccc(OC)cc2)cc1 (configuration not stated) | -0.6% | 3.01µM* | -3.6% | ? | 0.4%
N#CCCCS(=O)(=O)c1ccccc1 | nt | nt | 8.6% | nt | nt
CCc1ccccc1N(C)S(=O)(=O)c1ccc(-c2cc(C)no2)s1 | -38.3% | -3.2% | nt | -7.1% | -20.3%
Cc1cccc(CNC(=O)c2ccc3oc(=O)n(Cc4ccccc4)c3c2)c1 | nt | 3.3% | nt | nt | nt
COC(=O)c1sc(-c2ccc(Cl)cc2)cc1NC(=O)COCC(=O)O | 3.0% | ? | nt | 4.8% | 2.8%
O=C(Nc1ccc(NC(=O)c2cccs2)cc1Cl)c1ccco1 | ? | -5.0% | nt | ? | ?
Clc1cccc(Nc2ncnc3c2nc2n3CCCCC2)c1 | nt | 6.75µM* | nt | nt | nt
Cc1c(-c2ccc(Br)cc2)nc2ccccn12 | 3.16µM* | 2.39µM* | nt | ? | 2.51µM*
O=C(OCCOc1ccc(Br)cc1)c1ccc(Cl)c(S(=O)(=O)N2CCOCC2)c1 | 1.6% | -1.7% | nt | -2.7% | -3.0%
O=C(O)/C(=N/NC(=O)c1ccc(Cl)cc1)c1ccccc1 | -5.2% | 16.9µM* | nt | 6.7% | 2.0%
CN(C)/C=N/c1ncc(C(=O)c2ccc(-c3ccccc3)cc2)s1 | -0.6% | 21.3µM* | -24.0% | -4.9% | -3.9%
CCOc1ccc(C2C(C(N)=O)=C(C)Nc3nc(-c4ccc(OC)cc4)nn32)cc1 (configuration not stated) | nt | ? | -2.8% | nt | nt
O=C(O)CSc1cc(C(=O)c2ccccc2O)cn2c(=O)c3c4c(sc3nc12)CCCC4 | 1.3% | 4.26µM* | nt | 12.0% | 2.2%
Cc1ccc(C(=O)NC2CCN(S(=O)(=O)c3ccccc3F)CC2)cc1 | 1.4% | 0.1% | nt | -3.3% | -4.2%
COc1ccc(NC(=O)Cn2c(=O)n(Cc3ccccc3)c(=O)c3oc4ccccc4c32)cc1Cl | nt | 2.39µM* | nt | nt | nt
Cc1cc(C(=O)COC(=O)C23CC4CC(CC(O)(C4)C2)C3)c(C)n1C | nt | nt | nt | 8.2µM* | nt
O=C(NC(=S)NCc1ccc(-c2nc3ccccc3s2)cc1)c1ccco1 | 3.16µM* | 2.69µM* | nt | 16.4µM* | 3.98µM*
CCCC(=O)Nc1cccc(-c2nc3cc(C)c(C)cc3o2)c1C | nt | 0.269µM* | ? | nt | nt
O=C(Nc1nc2cc3c(cc2s1)OCCO3)c1ccco1 | ? | 0.107µM* | nt | ? | 0.794µM*
O=C(O)c1ccccc1-c1cn2cc(Cl)ccc2n1 | 17.6% | 7.57µM* | 18.5% | -4.4% | ?

Compound activity deposited in PubChem BioAssay by National Center for Advancing Translational Sciences (NCATS).
